CYP2C9 act: activators of human CYP2C9. activation factor at 5 µM. 1.4% of 96,000 active. AID 1024. recombinant CYP2C9, luciferin-H conversion, luminescence; active compounds read high; factor 1 = untreated enzyme, 0 = blocked. P11712;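 active = activation factor of 2 or more for CYP2C9 at a 5 µM dose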;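 also: 0 = sulfaphenazole-blocked wells and 1 = vehicle-only wells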
Target sequence (P11712 whole entry, looked up): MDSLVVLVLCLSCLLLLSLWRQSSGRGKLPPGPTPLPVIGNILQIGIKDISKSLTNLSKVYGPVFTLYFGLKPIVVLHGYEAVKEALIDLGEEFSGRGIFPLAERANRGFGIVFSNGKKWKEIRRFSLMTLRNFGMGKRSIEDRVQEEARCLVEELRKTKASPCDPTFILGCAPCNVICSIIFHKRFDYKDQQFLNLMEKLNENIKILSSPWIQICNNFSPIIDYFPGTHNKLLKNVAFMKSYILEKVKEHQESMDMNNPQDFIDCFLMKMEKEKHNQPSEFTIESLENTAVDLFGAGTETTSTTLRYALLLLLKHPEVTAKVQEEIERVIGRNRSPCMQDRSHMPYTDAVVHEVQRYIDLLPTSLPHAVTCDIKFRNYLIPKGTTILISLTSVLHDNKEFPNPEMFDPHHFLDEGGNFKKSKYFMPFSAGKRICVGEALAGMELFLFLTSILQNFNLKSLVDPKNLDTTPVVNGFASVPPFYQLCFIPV
CD11b adhes enh: CD11b/CD18-fibrinogen binding enhancement. P05107+P11215. K562 CD11b/CD18 adhesion to fibrinogen, ATPlite luminescence. activation, % at 10 µM. 0.07% of 93,000 active;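 active = 10 µM primary screen giving 50% or more activity, confirmed by 40% or more on retest at that dose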
CYP2C19 activ: increases human CYP2C19 enzyme activity; recombinant CYP2C19, luciferin-H EGE luminescence; active compounds read high; 0 = fully inhibited enzyme, 1 = untreated enzyme; AID 1025; activation factor at 5 µM; P33261; 96,000 tested, under 10 active;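 active = activation factor of at least 2 at 5 µM in the primary screen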;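 also: 0 = wells with 2.5 mM tranylcypromine and 1 = vehicle-only wells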
CYP2C9 inhib: inhibitors of human CYP2C9 | P11712 | CYP2C9 Supersomes, luciferin-H conversion, luminescence | inhibition, % at 5 µM | 20% of 96,000 active;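 active = blocking of liver enzyme CYP2C9 beyond about 50% at 5 µM, limit read from the data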
CD11b adhes inh: inhibitors of human CD11b/CD18 binding to fibrinogen; K562 CD11b/CD18 adhesion to fibrinogen, ATPlite luminescence; Mn2+ added to activate the integrin; AID 1497; 0.54% of 93,000 active; P05107+P11215; inhibition, % at 10 µM;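 active = primary inhibition of 50% or more at 10 µM, then 40% or more on retest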
CYP2C19 inh: blocks human cytochrome P450 2C19; P33261; CYP2C19 Supersomes, luciferin-H EGE luminescence, 30 min; inhibition, % at 5 µM; 21% of 96,000 active; AID 778;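 active = CYP2C19 inhibition above a set limit at 5 µM in the primary screen, cut at about 50% in these data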;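 also: plate controls were negative control wells for no effect and 2.5 mM tranylcypromine positive control for full effect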
An asterisk follows results filed as active. Compounds with a hit are over-represented: about 28% of the library has one in this group of screens.

COc1ccc(Nc2nnc(SCC(=O)c3cc(C)n(CC4CCCO4)c3C)s2)cc1 (centres undefined) was read as CYP2C9 act 0.4, CD11b adhes enh 22, CYP2C19 activ 0.3, CYP2C9 inhib 59*, CD11b adhes inh 16 and CYP2C19 inh 72*.
For COc1ccc(NC(=O)c2ccc(NS(=O)(=O)c3c(C)noc3C)cc2)cc1OC the results were CYP2C9 act 0.8, CD11b adhes enh -2, CYP2C19 activ 0.9, CYP2C9 inhib 22, CD11b adhes inh -17 and CYP2C19 inh 7.
For CCOc1ccc(-c2cc(C(=O)O)c3ccccc3n2)cc1 the results were CYP2C9 act 0.4, CD11b adhes enh -5, CYP2C19 activ 1.3, CYP2C9 inhib 57*, CD11b adhes inh 41 and CYP2C19 inh -25.
O=C(O)c1n[nH]c2c1CCCCC2 was read as CYP2C9 act 0.8, CD11b adhes enh -4, CYP2C19 activ 1, CYP2C9 inhib 16, CD11b adhes inh 1 and CYP2C19 inh 4.
`Cc1ccc(N=Cc2c(O)n(-c3nccs3)c(=O)c3ccccc23)cc1` gave CD11b adhes enh 4 and CD11b adhes inh -3.
`CN1C(=S)SC(N(O)C(=O)NC2CCCCC2)C1(C)C` (centres undefined) gave CYP2C9 act 0.8, CD11b adhes enh -1, CYP2C19 activ 0.9, CYP2C9 inhib 24, CD11b adhes inh 8 and CYP2C19 inh 8.
`Cn1cc(SCC(=O)Nc2nc3ccccc3s2)c2ccccc21` gave CYP2C9 act 1.3, CD11b adhes enh 0, CYP2C19 activ 1.2, CYP2C9 inhib -29, CD11b adhes inh -23 and CYP2C19 inh -20.
Screening Cc1ccccc1N1C(=O)c2cccc3c(N(C)CCO)ccc(c23)C1=O returned CYP2C9 act 0.9, CD11b adhes enh -2, CYP2C19 activ 0.5, CYP2C9 inhib 15, CD11b adhes inh -1 and CYP2C19 inh 50*.
Screening COC(=O)c1cn(Nc2ncc(C(F)(F)F)cc2Cl)c(=O)c2ccccc12 returned CYP2C9 act 0.7, CD11b adhes enh -3, CYP2C19 activ 0.5, CYP2C9 inhib 35, CD11b adhes inh -6 and CYP2C19 inh 52*.
Screening Cc1cccc(-c2nnc3n2N=C(c2ccccc2Br)CS3)c1 returned CYP2C9 act 0.5, CD11b adhes enh -2, CYP2C19 activ 0.2, CYP2C9 inhib 52*, CD11b adhes inh -12 and CYP2C19 inh 85*.
Screening COc1ccc(S(=O)(=O)c2c(N)n(Cc3ccco3)c3nc4ccccc4nc23)cc1 returned CYP2C9 act 0.5, CD11b adhes enh 86, CYP2C19 activ 0.6, CYP2C9 inhib 48, CD11b adhes inh -1 and CYP2C19 inh 37.
`N#CC1=C(N)S[C@H](C(=O)C23CC4CC(CC(C4)C2)C3)[C@H]1c1ccncc1` gave CYP2C9 act 0.6, CYP2C19 activ 0.3, CYP2C9 inhib 41 and CYP2C19 inh 66*.
For CC1CCC2(CC1)NC(=O)N(CC(=O)NC(=O)NC1CCCC1)C2=O (centres undefined) the results were CYP2C9 act 0.7, CD11b adhes enh -2, CYP2C19 activ 0.9, CYP2C9 inhib 35, CD11b adhes inh -4 and CYP2C19 inh 8.
CC(C)NC(=O)NC(=O)CSc1nnc(COc2ccccc2Cl)o1 was read as CYP2C9 act 0.7, CD11b adhes enh 0, CYP2C19 activ 0.9, CYP2C9 inhib 28, CD11b adhes inh 0 and CYP2C19 inh 14.
Screening C=CCn1c(COc2ccc(Cl)cc2)nnc1SCC(=O)N/N=C/c1ccccc1 returned CYP2C9 act 0.9, CYP2C19 activ 0.9, CYP2C9 inhib 7 and CYP2C19 inh 11.
For C=C(C)CN(CC)c1nc(N)c2c(N)nc3c(c2c1C#N)CC(=O)N3C12CC3CC(CC(C3)C1)C2 the results were CYP2C9 act 0.1, CD11b adhes enh 38, CYP2C19 activ 0.6, CYP2C9 inhib 92*, CD11b adhes inh -20 and CYP2C19 inh 42.
CC(=O)Nc1cccc(NS(=O)(=O)Cc2ccc(Cl)cc2)c1 was read as CYP2C9 act 1.3, CD11b adhes enh -7, CYP2C19 activ 0, CYP2C9 inhib -26, CD11b adhes inh 0 and CYP2C19 inh 96*.
`CCOC(=O)CSc1nc(CC)nc2ccccc12` gave CYP2C9 act 0.8, CD11b adhes enh -1, CYP2C19 activ 0.6, CYP2C9 inhib 17, CD11b adhes inh -2 and CYP2C19 inh 45.
Cc1ccc2c(c1)N(CCC(=O)NCc1cccs1)C(=O)C(C)O2 (centres undefined) was read as CYP2C9 act 0.3, CD11b adhes enh -3, CYP2C19 activ 0, CYP2C9 inhib 74*, CD11b adhes inh 1 and CYP2C19 inh 97*.
For CCOC(=O)Cc1nnc2c(Nc3ccc(Cl)cc3)nc3nonc3n12 the results were CYP2C9 act 0.8, CD11b adhes enh -14, CYP2C19 activ 1, CYP2C9 inhib 16, CD11b adhes inh 100 and CYP2C19 inh 2.
Cc1cccc(NC(=O)CSc2nnc([C@@H](N)Cc3ccccc3)o2)c1C was read as CYP2C9 act 0.9, CD11b adhes enh 1, CYP2C19 activ 0.3, CYP2C9 inhib 9, CD11b adhes inh -4 and CYP2C19 inh 70*.
Screening CC(Nc1nc(N2CCCCC2)nc2ccccc12)c1ccccc1 (centres undefined) returned CYP2C9 act 0.6, CD11b adhes enh -2, CYP2C19 activ 0.6, CYP2C9 inhib 41, CD11b adhes inh -29 and CYP2C19 inh 35.
For O=C(NCCOc1ccccc1)c1n[nH]c(=O)c2ccccc12 the results were CYP2C9 act 0.9, CD11b adhes enh 1, CYP2C19 activ 0.9, CYP2C9 inhib 11, CD11b adhes inh -5 and CYP2C19 inh 6.
For CCOc1cccc(C2C(C(=O)c3ccco3)=C(O)C(=O)N2Cc2ccncc2)c1 (centres undefined) the results were CYP2C9 act 0.8, CD11b adhes enh -4, CYP2C19 activ 1.1, CYP2C9 inhib 22, CD11b adhes inh 5 and CYP2C19 inh -13.
For Nc1ccc2c(c1)COc1ccccc1O2 the results were CYP2C9 act 0.6, CD11b adhes enh -1, CYP2C19 activ 0.3, CYP2C9 inhib 36, CD11b adhes inh 13 and CYP2C19 inh 69*.
O=C(OCC(=O)N1CCc2ccccc21)c1cccnc1Cl was read as CYP2C9 act 1, CD11b adhes enh -1, CYP2C19 activ 0.9, CYP2C9 inhib 2, CD11b adhes inh -17 and CYP2C19 inh 9.
For N#CC1=C(N)NC(SCC(=O)O)=C(C#N)C12CCCC2 the results were CYP2C9 act 0.7, CD11b adhes enh 6, CYP2C19 activ 0.8, CYP2C9 inhib 26, CD11b adhes inh -6 and CYP2C19 inh 25.
N#CC1=C(N)Oc2ccc3ccc(O)cc3c2C1c1ccsc1 (centres undefined) was read as CD11b adhes enh 1 and CD11b adhes inh 25.
CNC(=O)NC(=O)CSc1nc2ccccc2n1CCOC was read as CYP2C9 act 0.8, CD11b adhes enh -4, CYP2C19 activ 0.9, CYP2C9 inhib 19, CD11b adhes inh -17 and CYP2C19 inh 7.
CSc1ccccc1NC(=O)COc1ccc(Cl)cc1Cl was read as CD11b adhes enh 5 and CD11b adhes inh -10.

Source: PubChem (Sanford-Burnham Center for Chemical Genomics)
